Experiment [1] is described as follows: NCI Yeast Anticancer Drug Screen. Data for the rad50 strain (AID 155).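 Note: 0% = growth of vehicle-only cultures of the same strain.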 The settings on record: S. cerevisiae rad50 strain growth inhibition; at 50.0 µM; hits give high values. Summed up: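 Relative growth inhibition (compound vs vehicle) was measured in yeast with a defined repair-gene alteration.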
A short description of experiment [2]: NCI Yeast Anticancer Drug Screen. Data for the mec2-1 strain (AID 157). The note with it: S. cerevisiae mec2-1 strain, at 50.0 µM, hits give high values. The procedure, abridged:
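Strain: mec2-1 (DNA repair/cell cycle alteration). Compound exposure, then growth measured; inhibition expressed relative to vehicle.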

A short description of experiment [3]: NCI Yeast Anticancer Drug Screen. Data for the sgs1 mgt1 strain (AID 161).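 Note: 0% = growth of cultures given vehicle only.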 The settings on record: S. cerevisiae sgs1 mgt1 strain, at 50.0 µM, hits give high values. The procedure, abridged:
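Genetically altered yeast, compound exposure, growth inhibition relative to vehicle.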

Experiment [4] can be described thus: NCI Yeast Anticancer Drug Screen. Data for the cln2 rad14 strain (AID 165).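 Note: 0% = growth equal to vehicle treated cultures.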 The settings on record: S. cerevisiae cln2 rad14 strain, at 50.0 µM, hits give high values. The procedure, abridged: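 Compounds are applied to the cln2 rad14 yeast strain, and growth is then compared with that of vehicle-treated cultures to give inhibition.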
Experiment [5] is described as follows: NCI Yeast Anticancer Drug Screen. Data for the bub3 strain (AID 167). The note with it: S. cerevisiae bub3 mutant strain, at 50.0 µM, hits give high values. The procedure, abridged: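 Screening used yeast with an engineered genetic alteration affecting cell cycle control. Compound-exposed cultures were compared with vehicle cultures, and reduced growth was taken as inhibition.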

Experiment [6] in a line: NCI Yeast Anticancer Drug Screen. Data for the mlh1 rad18 strain (AID 175). The note with it: S. cerevisiae mlh1 rad18 strain growth inhibition; at 50.0 µM; hits give high values. Summed up: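 Read-out is yeast growth inhibition, calculated against vehicle-only controls. The compound was applied to a strain engineered with DNA damage repair alterations.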

About 79,000 compounds went through this panel and 15% of them were active in at least one assay; those are over-represented in the sample as a whole. Unmarked numbers belong to inactive results. The source made the active and inactive calls. Cut-off read from the data, not from the text of the source: active = growth inhibition above about 70%; inactive = the rest.

Regarding `CCOC(=O)N1CCCCC1`, the growth inhibition is -3.1% in experiment [1]; 5% in experiment [2]; 3.05% in experiment [3]; -16.1% in experiment [4]; -3.3% in experiment [5]; 5.95% in experiment [6].
Consider `COc1cc(C(=O)N=Nc2c(O)[nH]c3ccc(Br)cc23)cc(OC)c1OC`, for which the growth inhibition in experiment [1] was 3.55%; in experiment [2] it was -16.6%; in experiment [3] it was -7.1%; in experiment [4], -1.9%; in experiment [5] it was 2%; in experiment [6] it was -3.1%.
On to `COC(=O)c1cc(-c2cccc3ccccc23)[nH]c(=O)c1C#N`, for which the growth inhibition in experiment [1] was 8.85%; in experiment [2], 0.35%; in experiment [3] it was 17.6%; in experiment [4], 18.7%; in experiment [5], -6.6%; in experiment [6], 21.9%.
`C[C@]12CC[C@@H]3c4ccc(O)cc4CC[C@H]3[C@@H]1CC[C@@H]2OC(=O)CCc1ccccc1`: the growth inhibition is 35.1% in experiment [1]; 9.8% in experiment [2]; 26.3% in experiment [3]; 28.5% in experiment [4]; -2.4% in experiment [5]; 31.1% in experiment [6].
Take `COc1ccc(NC(=O)Nc2ccc(NC(C)=O)cc2)c(OC)c1`: the growth inhibition in experiment [1] is -6%; in experiment [2] it was -18.2%; in experiment [3] it was 14.5%; in experiment [4], 7.65%; in experiment [5] it was 17.1%; in experiment [6] it was 10.7%.
With `CCc1cc2c(cc1C(=O)/C=C\c1cccc3ccccc13)C(C)(C)CCC2(C)C`, the growth inhibition was 13.1% in experiment [1]; -5.35% in experiment [2]; 8.15% in experiment [3]; -20.1% in experiment [4]; -3.5% in experiment [5]; 15% in experiment [6].
In the case of `CC(C)NC(=O)OCc1c(COC(=O)NC(C)C)n(C)c2c1ccc1ccccc12`, the growth inhibition in experiment [1] was 89.8% (active); in experiment [2], 84.8% (active); in experiment [3] it was 83.8% (active); in experiment [4] it was 84.5% (active); in experiment [5], 87.5% (active); in experiment [6] it was 85.5% (active).
On to `C=CC1(c2ccc(Cl)c(Cl)c2)OCCO1`, for which the growth inhibition in experiment [1] was -11.3%; in experiment [2] it was 15.8%; in experiment [3], 15%; in experiment [4], -6.5%; in experiment [5] it was 9.55%; in experiment [6], 25.4%.
For `Cc1cc(N(CCCCl)CCCCl)ccc1C=Nc1cc(Br)c(O)c(Br)c1`, the growth inhibition was 81% (active) in experiment [1]; 52.4% in experiment [2]; 93.5% (active) in experiment [3]; 52.5% in experiment [4]; 76.3% (active) in experiment [5]; 84.9% (active) in experiment [6].
Regarding `CCCCCCNc1ncnc2c1cnn2C`, the growth inhibition in experiment [1] was 5.3%; in experiment [2] it was 6.85%; in experiment [3], 1.45%; in experiment [4] it was -17.9%; in experiment [5], 38.7%; in experiment [6] it was 3.4%.
On to `Cc1ccc(OC(=O)c2cccs2)cc1`, for which the growth inhibition in experiment [1] was 29.6%; in experiment [2] it was 4.95%; in experiment [3], -11.9%; in experiment [4] it was -48.1%; in experiment [5], 22%; in experiment [6], 22.1%.
For the compound `CCCCn1c(-c2ccccc2)cs/c1=N\N=C1C=C(C(C)(C)C)C(=O)C(C(C)(C)C)=C1`, the growth inhibition is 12.2% in experiment [1]; -13.9% in experiment [2]; 0.05% in experiment [3]; -35.2% in experiment [4]; -16.9% in experiment [5]; 16.9% in experiment [6].
In the case of `CSc1nc(=S)c2[nH]c(Cl)nc2[nH]1`, the growth inhibition in experiment [1] is -1.8%; in experiment [2] it was 0.4%; in experiment [3] it was -6.9%; in experiment [4] it was -15.2%; in experiment [5], 16.4%; in experiment [6], 0.25%.
As for `CC(C)C(O)(C(=O)OCC1=CC[N+]2(C)CCC(O)C12)C(C)O` (stereo not given), the growth inhibition in experiment [1] is 27.6%; in experiment [2], -15.3%; in experiment [3], 11.4%; in experiment [4], -21.4%; in experiment [5] it was -3.2%; in experiment [6], 1.95%.
For the compound `CCCCCCCCCCCCCCCCc1c(C(=O)OC)[nH]c(=S)[nH]c1=O`, the growth inhibition was -49% in experiment [1]; -18.2% in experiment [2]; -21.9% in experiment [3]; -2.8% in experiment [4]; -29.1% in experiment [5]; -11.3% in experiment [6].
Take `CCc1ccc(-n2c(C)nc3[nH]cc(C)c3c2=N)cc1`: the growth inhibition in experiment [1] was -13.6%; in experiment [2], -3.35%; in experiment [3], -11.9%; in experiment [4] it was -12.3%; in experiment [5] it was -2.65%; in experiment [6] it was -10.4%.
With `O=c1c(N2CCOCC2)c(N2CCOCC2)c1=O`, the growth inhibition in experiment [1] is -21.6%; in experiment [2], -22.9%; in experiment [3], 0.25%; in experiment [4], 15.4%; in experiment [5], -24.4%; in experiment [6], -1.1%.
Consider `C=C(C)C12CC3CC(/C(=N/O)C(C1)/C3=N\O)[C@@]2(C)O` (stereo not given in full), for which the growth inhibition was -31.8% in experiment [1]; -34.8% in experiment [2]; -46% in experiment [3]; -8.2% in experiment [4]; -26.9% in experiment [5]; -59% in experiment [6].
Take `Cc1nn(-c2nc(-c3ccc(Br)cc3)cs2)c(C)c1C`: the growth inhibition in experiment [1] was 12.9%; in experiment [2], -4.9%; in experiment [3] it was -9.95%; in experiment [4] it was 9.6%; in experiment [5], 5.65%; in experiment [6] it was 3.45%.
Turning to `O=[N+]([O-])c1ccc(/C(=N/Nc2ccccc2)c2ccc(Cl)cc2)cc1`, the growth inhibition in experiment [1] was 13.2%; in experiment [2], 2.1%; in experiment [3], 1.65%; in experiment [4], -14.1%; in experiment [5], 9.8%; in experiment [6], 4.1%.

For the origin of these results see PubChem BioAssay (NCI).
